TDP1 cell noCPT: qHTS for Inhibitors of human tyrosyl-DNA phosphodiesterase 1 (TDP1): qHTS in cells in absence of CPT | 420,000 tested, 15% active | Potency, µM (doses to about 46.2 µM), usual class: inhibitors | DT40 Tdp1-/- hTDP1 cells, no CPT, ATP luminescence, 48 h | AID 686978, 2013; also: nearly all actives have a fitted effect of over 55% in size
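Growth kinetics read by CellTiter-Glo luminescence after ≥48 hr at 37 °C. Cells: DT40 Tdp1-/- stably carrying human TDP1, 400 per well, compound exposure in the absence of CPT (DMSO vehicle).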
ELG1 repair inh: qHTS screen for small molecules that inhibit ELG1-dependent DNA repair in human embryonic kidney (HEK293T) cells expressing luciferase-tagged ELG1. HEK293T ELG1-luciferase reporter, luminescence, 16 h; DNA damage induced by 5-fluorouridine. Potency, µM (titrated, usually from 46.1 µM), actives largely listed as inhibitors. 330,000 tested, 2.3% active; also: nearly all actives have a fitted effect of over 55% in size
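DMSO vehicle served as the neutral condition. Each well held 2,000 cells given 5-fluorouridine plus compound; after 16 hr at 37 °C/5% CO2, ONE-Glo was added and luciferase measured 30 min later.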
RORgamma inh: qHTS for inhibitors of ROR gamma transcriptional activity | Drosophila S2 Gal4-RORgamma UAS-luciferase reporter, 20 h | Potency, µM (series often up to 53.6 µM), hits mostly inhibitors | 310,000 tested, 5.4% active | Nuclear receptor ROR-gamma (Mus musculus), P51450; also: nearly all actives have a fitted effect of over 60% in size
Target sequence (P51450 whole entry, looked up, the tested form may be a part): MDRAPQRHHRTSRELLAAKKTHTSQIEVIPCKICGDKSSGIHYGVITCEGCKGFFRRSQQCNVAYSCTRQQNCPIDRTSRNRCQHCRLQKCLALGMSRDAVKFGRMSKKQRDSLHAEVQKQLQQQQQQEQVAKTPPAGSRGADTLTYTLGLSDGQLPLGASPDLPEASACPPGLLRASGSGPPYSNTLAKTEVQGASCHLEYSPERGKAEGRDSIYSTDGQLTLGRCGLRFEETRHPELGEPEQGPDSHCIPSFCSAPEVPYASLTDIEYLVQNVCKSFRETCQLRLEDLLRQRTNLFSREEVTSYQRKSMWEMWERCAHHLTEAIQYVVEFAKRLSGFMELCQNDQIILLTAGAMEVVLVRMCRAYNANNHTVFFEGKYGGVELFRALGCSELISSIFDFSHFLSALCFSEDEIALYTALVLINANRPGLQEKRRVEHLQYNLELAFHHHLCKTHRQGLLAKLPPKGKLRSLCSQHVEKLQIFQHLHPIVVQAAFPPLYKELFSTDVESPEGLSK
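Stably transfected Drosophila Schneider cells are the test system, with ROR gamma fused to Gal4 and luciferase under UAS control; luminescence is read after 20 hr of 700 uM copper sulfate induction at ambient temperature.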
DT40 TDP1 CPT: qHTS for Inhibitors of human tyrosyl-DNA phosphodiesterase 1 (TDP1): qHTS in cells in presence of CPT; chicken DT40 Tdp1-/-;hTDP1 cells + 20 nM CPT, ATP luminescence, 48 h; Potency, µM (titrated, usually from 46.2 µM), most hits filed as inhibitors; 420,000 tested, 12% active; AID 686979, 2013; also: nearly all actives have a fitted effect of over 55% in size
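Cell growth measured by CellTiter-Glo luminescence after a minimum 48 h, 37 C compound exposure with 20 nM CPT in Tdp1-knockout DT40 cells stably expressing hTDP1, seeded 400/well; qHTS titration format.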
Gal4-VP16 FLuc: VP16 counterscreen qHTS for inhibitors of ROR gamma transcriptional activity. 310,000 tested, 3.5% active. Potency, µM (titrated, usually from 53.6 µM), most hits filed as inhibitors. Drosophila S2 Gal4-VP16 UAS-luciferase, luminescence, 20 h. AID 2546, 2010;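 also: Gal4-VP16 expression switched on by copper sulfate through the metallothionein promoter; nearly all actives have a fitted effect of over 50% in size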
IL1B secr inh: qHTS for Inhibitors of Inflammasome Signaling: IL-1-beta AlphaLISA Primary Screen; AID 743279, 2014; 360,000 tested, 4.7% active; THP-1 LPS/ATP IL-1B secretion, AlphaLISA, 16 h; active compounds read low; activity change, % at 57.5 µM; in the data active = activity change below about -50%; inconclusive = mostly about -30% to -49%
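Secreted IL-1B measured by AlphaLISA bead assay after 16 h compound exposure of THP-1 cells; compounds (final up to 57.5 uM) added 1 h before LPS (250 ng/mL) and ATP (1.25 mM) stimulation; lower signal means less secretion.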
Large screens that a line does not name were inactive. Most compounds without a hit are left out; they make up all but 21% or so of the library. Unless noted, calls follow the shape of the dose curve; as a rule, active = well fitted curve in the direction sought with a large enough effect; inconclusive = small, poorly fitted or top-dose-only effect, or another doubt; inactive = no such curve, though single readings can be large; an effect the other way counts as inactive or inconclusive.

Cc1ccc(OCc2nnc(SCC(=O)C(C)(C)C)n2Cc2ccco2)cc1	TDP1 cell noCPT 16µM, ELG1 repair inh inconclusive, DT40 TDP1 CPT inconclusive
CC(C)[C@@H](CC(=O)N[C@@H]1CCNC[C@H]1C(=O)N[C@H](CC(=O)N[C@@H](CCC(=O)O)CC(=O)O)Cc1c[nH]c2ccccc12)NC(=O)C[C@H](Cc1ccccc1)NC(=O)[C@@H]1CCCC[C@H]1N	none (no result: TDP1 cell noCPT, ELG1 repair inh, DT40 TDP1 CPT, IL1B secr inh)
Cc1nn(-c2ccc(F)cc2)c(C)c1CN1CCN(CCC(C)C)C(CCO)C1 (configuration not stated)	none
CN(C)c1ccc(/C=N/NC(=O)c2sccc2-n2cccc2)cc1	ELG1 repair inh inconclusive, RORgamma inh 11µM, Gal4-VP16 FLuc inconclusive
CC(=O)Nc1ccc(C)cc1-c1nc2ccccc2n(CC(=O)Nc2cc(Cl)ccc2C)c1=O	DT40 TDP1 CPT inconclusive (no result: ELG1 repair inh, RORgamma inh, Gal4-VP16 FLuc, IL1B secr inh)
CC(=O)n1nc2nc(C)cc(C)c2c1N	none
CCCCc1n[nH]c(=S)n1Cc1ccc(C)cc1	RORgamma inh 5.62µM, Gal4-VP16 FLuc inconclusive
CC1CN(S(=O)(=O)c2cc(C(=O)N(CCc3ccccc3)Cc3ccccc3)ccc2Cl)CC(C)O1 (configuration not stated)	TDP1 cell noCPT 10µM, ELG1 repair inh 23µM, DT40 TDP1 CPT 12µM (no result: RORgamma inh, Gal4-VP16 FLuc)
CCN(CC)S(=O)(=O)c1ccc2oc(C(=O)NCC3COc4ccccc4O3)c(C)c2c1 (configuration not stated)	TDP1 cell noCPT 23µM, ELG1 repair inh inconclusive, DT40 TDP1 CPT inconclusive
COCCNC(=S)NN(c1ccccc1)c1ccccc1	RORgamma inh 7.9µM, Gal4-VP16 FLuc inconclusive
CC(NC(=O)c1ccco1)C(=O)O (configuration not stated)	none (no result: RORgamma inh, Gal4-VP16 FLuc)
Cc1ccc(-n2c(C)cc(C(=O)CN3CCOCC3)c2C)cc1C	TDP1 cell noCPT inconclusive, ELG1 repair inh inconclusive, RORgamma inh inconclusive, DT40 TDP1 CPT 20.6µM
Cc1cccc(C)c1-n1ncc(C(=O)O)c1C1CCN(C(=O)OC(C)(C)C)CC1	none (no result: ELG1 repair inh, RORgamma inh, Gal4-VP16 FLuc, IL1B secr inh)
O=C(c1ccco1)N1N=C(c2cccs2)CC1c1ccccc1O (configuration not stated)	TDP1 cell noCPT 21µM, DT40 TDP1 CPT 18µM
CC(=O)OCC(=O)[C@@]12OC3(CCCC3)OC1CC1C3CCC4=CC(=O)C=C[C@@]4(C)[C@]3(F)C(O)C[C@]12C (some centres not stated)	RORgamma inh 3.5µM (no result: TDP1 cell noCPT, ELG1 repair inh, DT40 TDP1 CPT, IL1B secr inh)
CCCN=C1N(CC)C[C@@H]2[C@@H]3C(=O)N(C)C(=O)[C@@H]3[C@](Cc3ccccc3)(C(=O)OC)N12	none (no result: RORgamma inh, Gal4-VP16 FLuc)
Cn1cnc(S(=O)(=O)N2CCC(C(=O)NCc3ccc(F)cc3)CC2)c1	none (no result: ELG1 repair inh, RORgamma inh, Gal4-VP16 FLuc, IL1B secr inh)
COc1ccc(O)c(C2(O)C(=O)c3ccccc3C2=O)c1	none
c1ccc(Nc2nc(-c3ccncc3)nc3ccccc23)cc1	ELG1 repair inh 2.1µM
CCOc1ccc(CCNC(=O)Cn2nc(CC)n3c(cc4ccccc43)c2=O)cc1	TDP1 cell noCPT inconclusive (no result: ELG1 repair inh, RORgamma inh, Gal4-VP16 FLuc, IL1B secr inh)
CNC(=O)CN(Cc1ccccc1)S(=O)(=O)c1ccccc1	none
CC(=O)c1c(C)[nH]c(C2=NNC(=NC(C)(C)C)SC2)c1C	ELG1 repair inh inconclusive, RORgamma inh inconclusive, Gal4-VP16 FLuc inconclusive
CCCCC(=O)OCc1nc2ccccc2s1	ELG1 repair inh inconclusive, RORgamma inh inconclusive, DT40 TDP1 CPT inconclusive
Cn1cnnc1SCC(=O)c1ccco1	none
O=C(c1ccc(CS(=O)(=O)c2ccc(Br)cc2)o1)N1CCN(c2ccccn2)CC1	TDP1 cell noCPT inconclusive, ELG1 repair inh 18µM
COc1ccc(OC)c(C(C)NC(=S)NC2CCCCC2)c1 (configuration not stated)	TDP1 cell noCPT inconclusive, RORgamma inh 3.98µM, DT40 TDP1 CPT inconclusive, Gal4-VP16 FLuc 3.98µM
O=[N+]([O-])c1cccc(/C=N\N=C2c3ccccc3-c3ccccc32)c1O	TDP1 cell noCPT 16.4µM, RORgamma inh 10µM, DT40 TDP1 CPT inconclusive, Gal4-VP16 FLuc 20µM

Screening data: PubChem BioAssay, National Center for Advancing Translational Sciences (NCATS)
